# Measurements reported in PubChem BioAssay (NCI).
# Compounds without any hit were thinned out: in the full panel of roughly 83,000, 20% have a hit.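 96-well plates, one dose, 48 hours. Percent growth reported; active if below 10.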 Values without a mark were called inactive. Calls of active or inactive are those of the source.
# Test system: ACHN renal
# Assay: NCI-60 one-dose screen, 48 h (100 = growth as untreated, 0 = no growth, -100 = all killed)
# Details: 10 µM
# Experimental: Growth inhibition of the ACHN human tumor cell line is measured as a screen for anti-cancer activity. Cells are grown in 96 well plates and exposed to the test compound for 48 hours. Compounds are tested at a single concentration, which is 10^-5 M for most compounds. The reported endpoint is percent growth (GI% or GIPRCNT), where numbers from 0 - 100% represent growth inhibition, and numbers from -100% - 0 represent cell death. For example, a value of 40 represents 60% growth inhibition. A value of 0 means no net growth occurred over the course of the experiment. A value of -40 indicates 40% of cells at the beginning of the experiment died by the end of the experiment. A value of -100 means all cells are dead at the end of the experiment.
# NCI-60 Human Tumor Cell Lines Screen was performed using the standard one-dose NCI protocol, which is described in more detail at https://dtp.cancer.gov/discovery_development/nci-60/default.htm.
# Compounds with GIPRCNT values below 10 were considered active. Activity score was based on GIPRCNT using the following formula: […]
# Score is 0 for GIPRCNT values of 100 or above, 50 for GIPRCNT values of 0, and 100 for GIPRCNT values of -100.
row,Structure (SMILES),growth
1,COc1ccc2[nH]cc(/C=N/Nc3cccc(Cl)n3)c2c1,47.8%
2,CONC[C@]1(C)C=C2C(=O)[C@](C)(O)C3(CC3)C(C)=C2[C@H]1O,-25.7% (active)
3,O=c1oc2ccc(-c3ccc(F)cc3F)cc2c(=O)n1-c1ccc(F)c(Cl)c1,-12.7% (active)
4,NS(=O)(=O)c1ccc(NC(=O)CSc2ccc(-c3ccccc3)nn2)c(Br)c1,54.2%
5,Cc1cccc(-c2nc(Nc3ccccc3C(=O)O)c3ccccc3n2)c1,36.4%
6,O=C(Cc1ccc2c(c1)CN(C1CCC(=O)NC1=O)C2=O)NCCc1ccccc1 (stereo not given),48.9%
7,CCCn1c(O)c(N=Nc2nc(-c3cc4ccccc4oc3=O)cs2)c2cc(Br)ccc21,91.1%
8,O=C(Nc1ccc(OCc2ccccc2)cc1)Nc1ccc(Cl)c(C(F)(F)F)c1,0.776% (active)
9,COc1cccc(/C=C2\N=C(C)N(CCc3ccc(S(N)(=O)=O)cc3)C2=O)c1,107%
10,COc1cccc(-c2ccc(/C=N/NC(=O)c3[nH]c4ccc(Br)cc4c3-c3ccccc3)o2)c1,22.3%
11,CCCCCCCCCCCCCCCCCCCC(=O)NCCc1c[nH]c2ccc(OC(=O)NOCCOCCOCCOCCOCCOCCOCCOCCOCCOCCOCCOCCOCCOCCOCCOCCOCCOCCOCCOCCOCCOCCOC)cc12,40.7%
12,COc1ccc(CN2[C@@H](C(=O)NCc3ccc(C(=O)NO)cc3)Cc3c([nH]c4ccccc34)[C@@H]2C)cc1,36%
13,C=C[C@H]1[C@H](O[C@@H]2OC(CO)[C@@H](O)[C@H](O)C2OC(=O)c2c(O)cc(O)cc2-c2cccc(O)c2)OC=C2C(=O)OCC[C@H]21 (stereo not given in full),105%
14,O=C(CNc1nc(-c2ccccc2)cs1)Nc1cccc(Cl)c1,28.3%
15,O=C(c1ccc(Cl)cc1)C1[C@H](c2ccccc2Br)[C@@H](c2ccccc2)NC12C(=O)Nc1ccc(Cl)cc12 (stereo not given in full),9.92% (active)
16,OCCCNc1oc(-c2ccccc2)nc1[P+](c1ccccc1)(c1ccccc1)c1ccccc1,51%
17,CN1CCN(c2ccc(Nc3nc(NCCCNC(=O)c4ccc(F)cc4)c4sccc4n3)cc2)CC1,36.7%
18,COc1ccc2nc(Cl)c(-c3cc(-c4ccccc4)nc(=S)[nH]3)cc2c1,51.3%
19,COc1ccc(-c2nc(Nc3ccccc3S(N)(=O)=O)c3ccccc3n2)cc1,15.3%
20,O=C(CSc1nnc(-c2c[nH]c3ccccc23)n1-c1ccccc1)c1ccc(Br)cc1,37.4%

row,Structure (SMILES),growth
1,COc1ccc(-c2cc(C(=O)N=Nc3c(O)[nH]c4ccc(Br)cc34)c3ccccc3n2)cc1,24.5%
2,COc1cc(/C=C/C(=O)c2ccc(NC(=O)CN3C(=O)NC(C)(c4ccccc4)C3=O)cc2)cc(OC)c1OC (stereo not given),56%
3,CN1C(=O)N(C)C2SC(N/N=C/C=C/c3ccccc3)=NC21 (stereo not given),92.7%
4,CCCCOc1ccc(Nc2nc3ccccc3nc2Nc2ccc(OCCCC)cc2)cc1,97.7%
5,CCCn1c(=O)c2[nH]c(-c3ccc(OCc4nc5ccccc5[nH]4)cc3)nc2n(CCC)c1=O,32.4%
6,COc1cccc2nc(Nc3cccc(NC(=O)c4ccc(CN5CCCN(C)CC5)c(C(F)(F)F)c4)c3)ccc12,-100% (active)
7,CC(=C(c1ccc(OCCN2CCCCCC2)cc1)c1ccc(OCCN2CCCCCC2)cc1)c1ccc(Cl)cc1,-100% (active)
8,O=C(CNc1nc(-c2ccccc2)cs1)Nc1ccccc1,-27.4% (active)
9,CCOc1ccc(/C=N/NC(=O)Cn2nc(Cc3ccccc3)c3onc(C)c3c2=O)cc1,6.42% (active)
10,C/C(=C\CSc1ccccc1C(=O)O)CCCC(C)CCCC(C)CCCC(C)C (stereo not given),37.5%
11,CC(=O)Nc1nc(-c2ccc(N3CCN(C)CC3)c(NS(=O)(=O)c3ccc(C(F)(F)F)cc3)c2)cs1,5.92% (active)
12,C#CCNC(=O)[C@]12CCC(C)(C)C[C@H]1C1=CC[C@@H]3[C@@](C)(CCC#N)[C@H](C(=C)C)CC[C@@]3(C)[C@]1(C)CC2,60.2%
13,CN(C)c1ccc(/C=C/c2nc3ccccc3c(=O)n2CC(=O)Nc2ccccc2)cc1,18.8%
14,CN(C)c1nc(NCCNS(=O)(=O)c2ccc(C(=O)/C=C/c3ccccc3)cc2)nc(Nc2ccc(F)cc2)n1,12.7%
15,O=c1[nH]n(C(=S)N/N=C/c2ccc(F)cc2)c(=O)c2ccccc12,82.5%
16,Cc1nc(Nc2nc(C)c3ccc(OCCN4CCOCC4)cc3n2)[nH]c(=O)c1C,-50.2% (active)
17,COc1ccc(OC)c(-c2cc(-c3c[nH]c4ccccc34)nc(N)c2C#N)c1,8.49% (active)
18,O=c1[nH]c2ccccc2cc1CSc1ccc(Nc2nccc(-c3ccc(C(F)(F)F)cc3)n2)cc1,-29.1% (active)
19,CC(C)C(=O)Nc1ccc(C(=O)NC(=S)Nc2ccc(C(=O)O)cc2)cc1,104%
20,COc1ccccc1[C@H]1C(C(=O)c2ccc(Cl)cc2)C2(N[C@@H]1c1ccccc1)C(=O)Nc1ccccc12 (stereo not given in full),-3.58% (active)
